This note sets out measurements from ChEMBL document CHEMBL4513216, “Probing the Open Global Health Chemical Diversity Library for Multistage-Active Starting Points for Next-Generation Antimalarials” (ACS Infect Dis, 2020).

Molecules are shown by their SMILES. Out of some 69,000 compounds screened, about 8,600 (12%) showed an effect of 50% or more. For the sample, strong results were picked, then their nearest neighbours and some compounds at random.

For this assay, the system named is Plasmodium berghei. The assay can be described thus: Screen against P. berghei liver stage (PbLuc), transformed with Luciferase, at 10uM. The note with it: tested at 10 uM. In kind it is functional, HepG2.
For the molecule `O=C(CC[C@@H]1CCCN2CCCC[C@H]12)NCCc1cc(O)ncn1`, the INHIBITION is recorded as 26.8%.

On to `Cc1cccc(CC(=O)N2CCN(c3nccn3C)CC2)c1`, for which the INHIBITION amounted to -14.7%.

For `CCc1nc(NCCc2c(C)nn(CC)c2C)c2cnn(C)c2n1`, the INHIBITION is recorded as 65.7%. For the molecule `O=C(c1ccc(-n2cnnn2)cc1)N1CCCC(n2ccnc2)C1` (centres undefined), the INHIBITION came out at 26.4%. As to `Cn1cccc1C(=O)NCc1cn2c(n1)CN(Cc1cccnc1)CC2`, the INHIBITION is recorded as 15.8%. With `CCc1cnc(C)nc1N1CCN(C(N)=O)CC1`, the INHIBITION was 46.1%. As for `COc1ccc(CN2C[C@@H]3C[C@H](C(=O)Nc4cccnc4)[C@H](C2)O3)cc1`, the INHIBITION is given as 28.7%.

For `O=C(CC1CC1)N[C@@H]1CN(Cc2nccs2)C[C@@H]2CCCO[C@@H]21`, the INHIBITION came out at 29%. As for `O=C1CC(c2ccc(C(F)(F)F)cc2)c2snc(C(=O)O)c2N1` (centres undefined), the figure is 42.4%. Turning to `CC(OCC1CC1)C(=O)Nc1ncn(CC(=O)N2CCCCCC2)n1` (centres undefined), the INHIBITION is listed as 51.7%. `Cc1csc(C2CCCN(C(=O)c3cccc4c3OCO4)C2)n1` (centres undefined): the INHIBITION stood at 27.6%. On to `Cc1noc(C)c1C(C)C(=O)N1CCCN(C)c2ccc(Cl)cc21` (centres undefined), for which the INHIBITION was found to be 33.1%. With `O=C(Cn1c(=O)n(Cc2ccco2)c2ncccc21)NC1CCCC1`, the INHIBITION is 48.6%. The value for `O=C(c1ccoc1)N1CC[C@@H]2O[C@H](COCc3ccccn3)CC[C@@H]21` was 34.1%; that for `CC(=O)N1CCC2(CCCN(Cc3ccc(Cl)c(C(F)(F)F)c3)C2)C1` (centres undefined) was 59.7%; that for `CCN1CCCC(c2cc(Nc3cnccn3)nc(C)n2)C1` (centres undefined) was -2.11%. As for `Cc1c(C(C)NC(=O)Nc2ccccc2F)cnn1C` (centres undefined), the figure is 61.9%; as for `Cc1noc(C)c1CN1C(=O)[C@@H]2CC[C@H]1CN(C(=O)c1cscn1)C2`, 45%. On to `CC(C)c1cc(NC(=O)Cn2ccc(=O)c3ccccc32)[nH]n1`, for which the INHIBITION was 6.72%. With `O=C1CC(c2ccc(C(=O)O)cc2)c2c(sc3c2CCCC3)N1` (centres undefined), the INHIBITION turned out to be 89.3%.

Regarding `CCn1ccnc1CN1CCCN(C(=O)c2cc(C)nn2CC)CC1`, the INHIBITION stood at 32.3665%. Consider `Cc1cc(C2CCCCN2C(=O)c2cccn2C)nc2nccn12` (centres undefined), for which the INHIBITION worked out at 18.3%. `CN(C(=O)Cc1ccc(NC(=O)NC2CCC2)cc1)c1ccccc1`: the INHIBITION stood at 55.3%. Regarding `O=C([C@H]1CC[C@@H]2[C@@H](CCN2C2CCCC2)O1)N1CCOCC1`, the INHIBITION was -3.26%. On to `COc1cccc([C@@]2(O)CC[C@@H]3CN(C(=O)c4cn(C)nc4C)C[C@@H]32)c1`, for which the INHIBITION was -1.95%. Take `CCCc1nc(NCCCn2cccn2)c2c(n1)c(C)nn2CC`: the INHIBITION is given as 27.5%.

`CSCC(CCO)NC(=O)c1cccc(F)c1Cl` (centres undefined): the INHIBITION was 65.9%. As for `Cc1cccc(NC(=O)c2sccc2C)n1`, the figure is -52.1%; as for `C1CCC(CNC2CCCN(Cc3noc(C4CC4)n3)C2)C1` (centres undefined), 7.43%.

For the molecule `COCCC(=O)N1CCC2(CCCN2Cc2cccc(Cl)c2)C1` (centres undefined), the INHIBITION is given as 47.9%. For the molecule `CNc1nc(N2CCN(C3CCCCC3)C(CCO)C2)nc2c1CCC2` (centres undefined), the INHIBITION amounted to 12%.

In the case of `CCN(c1ccc(C(=O)N2CCCC2c2cnn(C)c2)cn1)C(C)C` (centres undefined), the INHIBITION was found to be 48.4%. On to `O=C(Cc1cccs1)NC1CCN(c2cccc(F)c2)CC1`, for which the INHIBITION is 4.71%. Turning to `COc1cc(C(C)NCc2scnc2C)ccc1SC(F)F` (centres undefined), the INHIBITION is on record as 75.6%. For the molecule `O=S(=O)(NCc1ccccc1)Nc1cccc(Cn2cncn2)c1`, the INHIBITION is given as 47.2%.

Regarding `CCN(C(=O)Cc1ccc(NCc2ncc[nH]2)cc1)c1ccccc1`, the INHIBITION came out at 22.2%. On to `CC(Cn1ccnc1)NCc1cc(Br)c2c(c1)OCO2` (centres undefined), for which the INHIBITION is -7.72%. As to `CN(C)C(=O)c1ccc(C(C(=O)O)N(C)Cc2ccccc2Cl)cc1` (centres undefined), the INHIBITION is reported as 44.3%. Consider `CCOc1cc(C)nc(N2CCN(C(=O)c3cscn3)CC2)n1`, for which the INHIBITION was determined as 15.3%. The value for `Cc1ccc(CNC2CCCc3c2cnn3C)s1` (centres undefined) was -10.8%; that for `CC1CCN(CCCNC(=O)Nc2cc3c(cc2Br)OCCO3)CC1` was 63.3%; that for `Cc1cc(-c2cnc(N3CCNC(=O)C3)nc2-c2ccc(C)o2)on1` was 35.8%.

On to `CCN(CC)CCn1c(=O)oc2ccccc21`, for which the INHIBITION amounted to -5.1%.

Consider `Clc1cccc(OCCCN2CCOC(Cn3cncn3)C2)c1` (centres undefined), for which the INHIBITION was 14.1%. For `c1ccc(-c2nc(CCNCc3cccnc3)co2)cc1`, the INHIBITION is 45.3%.

Regarding `COc1cccc(N2CCC(CNCc3cccc(C#N)c3)C2)c1` (centres undefined), the INHIBITION is given as 26.4%. On to `COCc1nn(C(C)C)c2c1CCN(Cc1nccs1)C2`, for which the INHIBITION was -11.6%.

As for `CC1COCCN1C(=O)NCCCn1ccnc1` (centres undefined), the INHIBITION stood at 24.8%. Turning to `CCn1ccnc1CN1CCCN(C(=O)c2cccn2C)CC1`, the INHIBITION is 56.6%. Consider `CCCS(=O)(=O)N1C[C@@H]2CN(Cc3cccs3)CCO[C@@H]2C1`, for which the INHIBITION is given as -2.46%. Turning to `O=C(c1cccc2ncccc12)N1CCCC(n2ccnc2)C1` (centres undefined), the INHIBITION came out at 27.72%. As for `Cn1ccc(NC(=O)CN2C[C@@H]3CC[C@H]2CN(Cc2ccccn2)C3)n1`, the INHIBITION is given as 45.8%. The value for `CN(C)C(=O)c1cccnc1N1CCOC(c2ccc(Cl)cc2)C1` (centres undefined) was 55%. As for `CC1(c2[nH]ncc2C(N)=O)CCN(c2ncccn2)CC1`, the figure is 26.3%.
